The values below come from PubChem BioAssay.

Values joined by “and” are separate entries in the source; they are usually repeats but may differ in a detail not shown here. Equal values may be shown once. Active and inactive are the calls of the source. Unless noted, how the calls were made is not given here.

Assay [1] is described as follows: A549 cell viability effects, profiling panel, calcein-AM fluorescence, 48 h, basal (AID 1162). Further: test concentration not given here. Conditions: higher = more signal.
Assay [2] can be described thus: adipocyte viability effects, profiling panel, cell-based, 3T3-L1 adipocytes, calcein-AM fluorescence, 48 h, basal (AID 1163). Further: test concentration not given here. Conditions: 3T3-L1 adipocytes viability, higher = more signal.
Assay [3] can be described thus: HepG2 cell viability effects, profiling panel, calcein-AM fluorescence, 48 h, basal (AID 1164). Further: test concentration not given here. Conditions: higher = more signal.
Assay [4] is described as follows: MM1S cell viability effects, profiling panel, calcein-AM fluorescence, 48 h, basal (AID 1165).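 Further: viability of MM1S multiple myeloma cells under basal unstimulated conditions; test concentration not given here.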 Conditions: higher = more signal.
A short description of assay [5]: basal RPMI8226 viability, no added stimulus, profiling panel, cell-based, calcein-AM fluorescence, 48 h, PK04 Diversity Set (AID 1166).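 Further: cells grown under basal conditions without added stimulus; test concentration not given here.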 The settings on record: RPMI8226 myeloma viability, higher = more signal.
A short description of assay [6]: basal HepG2 mitochondrial membrane potential changes, profiling panel, cell-based, JC-1 fluorescence, 24 h, 100 nL compound (AID 1167). Further: test concentration not given here. Conditions: higher = more signal.
Assay [7] can be described thus: basal 3T3-L1 adipocyte mitochondrial potential changes, profiling panel, cell-based, JC-1 fluorescence, 3T3-L1 adipocytes, 24 h, 100 nL compound (AID 1168). Further: test concentration not given here. The settings on record: JC-1 mitochondrial fluorescence, higher = more signal, called active from +8 up or from −8 down.
Assay [8] in a line: basal RPMI8226 mitochondrial membrane potential changes, profiling panel, cell-based, JC-1 fluorescence, 24 h, 100 nL compound (AID 1169). Further: test concentration not given here. The settings on record: RPMI8226 myeloma, JC-1 mitochondrial potential fluorescence, higher = more signal.
Assay [9] can be described thus: basal MM1S mitochondrial membrane potential changes, profiling panel, cell-based, JC-1 fluorescence, 24 h, 100 nL compound (AID 1170). Further: test concentration not given here. The settings on record: higher = more signal.
Assay [10] in a line: A549 lung cancer cell viability effects, profiling panel, resazurin fluorescence, 24 h, PK04 Diversity Set (AID 1171). Further: test concentration not given here. Conditions: higher = more signal, called active from +8 up or from −8 down. In general terms: Alamar Blue is a resazurin reagent that responds to reducing activity.
Assay [11] is described as follows: HepG2 liver cancer cell viability effects, profiling panel, resazurin fluorescence, 24 h, PK04 Diversity Set (AID 1172). Further: test concentration not given here. The settings on record: higher = more signal.
A short description of assay [12]: basal S. cerevisiae growth modulation, no modifier, primary screen, OD600, strain BY4716, 24 h, basal condition (AID 1173). Conditions: OD600, 24 h, higher = more signal, called active from +8 up or from −8 down.
The nature of assay [13]: MM1S myeloma cell viability, profiling panel, resazurin fluorescence, basal, 24 h, PK04 Diversity Set (AID 1174).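 Further: MM1S multiple myeloma cell line; test concentration not given here.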 The settings on record: higher = more signal, called active from +8 up or from −8 down.
The target of assay [14] is Dihydroorotate dehydrogenase (quinone), mitochondrial (Plasmodium falciparum (isolate 3D7)) (UniProt Q08210). Briefly: PfDHODH enzyme inhibitors, primary screen, biochemical, C-terminal His tag, absorbance 600 nm (AID 1175).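 Further: recombinant parasite enzyme with a five histidine tag at its C terminus; test concentration not given here.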 Conditions: DCIP absorbance 600 nm, higher = more signal, called active from +8 up or from −8 down.
Dihydroorotate dehydrogenase (quinone), mitochondrial (Plasmodium falciparum (isolate 3D7)), sequence (Q08210 whole entry, looked up): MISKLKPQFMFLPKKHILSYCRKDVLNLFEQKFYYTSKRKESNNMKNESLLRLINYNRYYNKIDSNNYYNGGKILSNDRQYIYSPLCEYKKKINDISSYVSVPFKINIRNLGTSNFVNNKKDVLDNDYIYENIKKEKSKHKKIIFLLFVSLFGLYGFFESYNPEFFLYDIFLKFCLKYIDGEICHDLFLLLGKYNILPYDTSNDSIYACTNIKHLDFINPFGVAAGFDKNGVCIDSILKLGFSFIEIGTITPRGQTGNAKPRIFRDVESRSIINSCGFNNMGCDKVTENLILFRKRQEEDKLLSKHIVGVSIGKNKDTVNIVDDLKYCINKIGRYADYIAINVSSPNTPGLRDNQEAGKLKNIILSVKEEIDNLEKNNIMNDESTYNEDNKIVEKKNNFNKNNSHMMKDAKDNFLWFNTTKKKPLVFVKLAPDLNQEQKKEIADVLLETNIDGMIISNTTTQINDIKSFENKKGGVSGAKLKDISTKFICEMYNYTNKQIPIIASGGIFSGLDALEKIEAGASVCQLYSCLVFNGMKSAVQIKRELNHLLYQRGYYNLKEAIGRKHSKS
Assay [15] is described as follows: P. aeruginosa biofilm formation inhibitors, primary screen, strain PAO1, LB-PBS medium, absorbance 600 nm (AID 1176). Further: test concentration not given here. The settings on record: P. aeruginosa PAO1 growth/biofilm, A600, 12 h; higher = more signal.
Assay [16] in a line: S. cerevisiae RM11-1a growth modifiers, primary screen, strain RM11-1a, OD600, basal, 24 h (AID 1177).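 Further: cultures grown under basal conditions with no added stressor; test concentration not given here.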 The settings on record: OD600, 24 h, higher = more signal, called active from +8 up or from −8 down.
A short description of assay [17]: E. coli acrAB mutant growth effects, primary screen, E. coli filamentation inducers, strain DRC39, OD650, 24 h (AID 1178).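 Further: growth measured as culture turbidity by optical density at 650 nm; test concentration not given here.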 The settings on record: higher = more signal, called active from +8 up or from −8 down.
A short description of assay [18]: E. coli acrAB mutant growth effects, primary screen, E. coli filamentation inducers, strain DRC39, OD650, 48 h (AID 1179).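 Further: screen aims at cell division blockers that make cells filament.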 The settings on record: E. coli DRC39 delta-acrAB growth, higher = more signal, called active from +8 up or from −8 down.
Assay [19] in a line: RPMI8226 myeloma cell viability, profiling panel, resazurin fluorescence, basal, 24 h, PK04 Diversity Set (AID 1180).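 Further: RPMI8826 multiple myeloma cell line at 5000 cells per well; test concentration not given here.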 The settings on record: higher = more signal.
Assay [20] addresses E3 ubiquitin-protein ligase XIAP (Homo sapiens) (UniProt P98170). Kind of assay: XIAP binders, primary screen, biophysical, small-molecule microarray, fluorescence 635 nm (AID 1181).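 Further: score merges 667 nm emission and signal to noise over triplicate slides.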 Conditions: small-molecule microarray binding, higher = more signal.

E3 ubiquitin-protein ligase XIAP (Homo sapiens), sequence (P98170 whole entry, looked up): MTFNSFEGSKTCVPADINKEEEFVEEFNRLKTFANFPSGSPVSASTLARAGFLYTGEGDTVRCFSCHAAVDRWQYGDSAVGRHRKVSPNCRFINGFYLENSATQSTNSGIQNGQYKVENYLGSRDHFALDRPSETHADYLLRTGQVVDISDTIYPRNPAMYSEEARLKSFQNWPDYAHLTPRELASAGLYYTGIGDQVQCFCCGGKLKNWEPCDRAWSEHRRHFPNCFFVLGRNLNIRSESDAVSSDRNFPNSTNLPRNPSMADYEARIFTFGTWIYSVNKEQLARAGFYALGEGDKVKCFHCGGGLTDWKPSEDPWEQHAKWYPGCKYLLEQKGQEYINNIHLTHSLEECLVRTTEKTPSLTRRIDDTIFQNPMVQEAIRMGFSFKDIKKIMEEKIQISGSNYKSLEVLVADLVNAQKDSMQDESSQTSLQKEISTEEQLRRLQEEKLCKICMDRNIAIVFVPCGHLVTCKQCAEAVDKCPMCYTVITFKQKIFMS

As to `C[N+](C)(C)CCCCCCNC(=O)[C@H]1C[C@H]2C(=O)N[C@@H](CCCC[N+](C)(C)C)C(=O)N2[C@H]1c1ccc(O)cc1`, the z-score in assay [1] was -0.512 and 0.597; in [2] it was 0.222 and -0.596; in assay [3], -1.45 and -0.367; in assay [4] it was -0.602 and 0.494; in [5], -0.149 and -0.0976; in assay [6], -1.34 and -0.105. Besides, the z-score in [7] was 0.913 (inactive) and 0.345 (inactive); in assay [8], -0.169 and 0.432; in [9] it was -0.657 and -0.528; in assay [10], -0.673 (inactive) and -0.0771 (inactive); in [11], -0.0179 and -0.609; in assay [12], -0.214 (inactive) and 0.205 (inactive). Further, the z-score in assay [13] was -0.0993 (inactive) and -1.52 (inactive); in assay [15], 2.63 (inactive) and 0.351 (inactive); in assay [16], 0.281 (inactive) and 0.826 (inactive); in assay [17] it was 0.0781 (inactive) and 0.75 (inactive); in assay [18], -0.978 (inactive) and 1.03 (inactive); in [19], -0.818 and -0.584. Moreover, the composite z-score in assay [14] was -1.01 (inactive) and -0.373 (inactive); in assay [20], -0.22 and -0.265.

On to `CC(CO)N1C(=O)[C@@H]2C3C(=O)OCCC=C[C@H]3OC23C=CCN(CCN2CCOCC2)C(=O)[C@@H]13` (stereo not given in full), for which the z-score is -0.438 and -0.439 in assay [1]; -0.465 and 0.0431 in assay [2]; -1.36 and -0.421 in assay [3]; 0.19 and 0.248 in assay [4]; -0.174 and -0.382 in assay [5]; -0.41 and -1.09 in assay [6]. In addition, the z-score in assay [7] is -0.189 (inactive) and -0.818 (inactive); in assay [8], -0.00565 and 0.13; in [9], -0.137 and -0.0991; in assay [10] it was -0.298 (inactive) and 0.141 (inactive); in assay [11], -0.437 and 0.303; in assay [12], 0.401 (inactive) and 0.191 (inactive). The z-score is -1.45 (inactive) and -0.517 (inactive) in assay [13]; 0.0405 (inactive) and 0.0809 (inactive) in assay [15]; 0.819 (inactive) and -0.631 (inactive) in assay [16]; -0.831 (inactive) and -0.259 (inactive) in [17]; -0.839 (inactive) and -0.358 (inactive) in assay [18]; -1.03 and -0.76 in assay [19]. For the same compound, the composite z-score in assay [14] was -1.07 (inactive) and -2.08 (inactive); in assay [20] it was 0.16 and 0.219.

`CCOC(=O)C[C@H]1[C@H](OC(=O)c2ccccc2-c2ccccc2)[C@@H](NC(=O)Cc2ccc(OC)cc2)c2cc(OCCCO)ccc2N1C(=O)c1ccc2ccccc2n1`: the z-score in assay [1] was 0.637 and 1.07; in [2], 1.49 and 0.317; in [3], 0.633 and 0.244; in assay [4], 0.218 and 0.868; in assay [5], -0.765 and -0.644; in assay [6], 3.65 and 1.61. For the same compound, the z-score in assay [7] was 0.611 (inactive) and 0.669 (inactive); in assay [8], 0.257 and -0.354; in assay [9] it was 0.82 and 0.248; in [10] it was 1.26 (inactive) and 0.555 (inactive); in assay [11], 0.528 and 0.85; in assay [12] it was -1.31 (inactive) and -0.5 (inactive). For the same compound, the z-score in assay [13] is 1.19 (inactive) and 0.644 (inactive); in assay [15], 0.456 (inactive); in assay [16] it was -0.484 (inactive) and -0.0944 (inactive); in assay [17], 2.5 (inactive) and 0.544 (inactive); in assay [18], 1.25 (inactive) and 0.422 (inactive); in assay [19], -0.0946 and 0.108. Also, the composite z-score in assay [14] was 0.34 (inactive) and 0.282 (inactive); in assay [20], -0.289 and 0.299.

In the case of `CC(C)CCN1CCc2nc(-c3ccccc3)c3c(c2C1)CO[C@@H](C)C3`, the z-score is -0.0742 in assay [1]; -0.626 in [2]; 1.15 in assay [3]; -1.18 in assay [4]; 0.0677 in [5]; 0.361 in assay [6]. Further, the z-score in [7] is -0.395 (inactive); in [8], -0.173; in assay [9] it was 0.324; in assay [10] it was -0.191 (inactive); in assay [11], -0.123; in assay [12] it was -1.08 (inactive). For the same compound, the z-score in [13] is -0.0881 (inactive); in assay [15], -0.188 (inactive); in [16], 0.396 (inactive); in assay [17], 0.66 (inactive); in [18], 0.0602 (inactive); in [19], 0.129. Moreover, the values for the composite z-score in [14] and in [20] were -0.363 (inactive) and 0.201, respectively.

Turning to `C[C@@H](c1ccccc1)N1C(=O)[C@H]2[C@H]3[C@H](O)[C@H](O)CC(=O)[C@@H]3CC[C@H]2C1=O`, the z-score in assay [1] was 0.0128; in [2] it was 0.762; in [3], 1.15; in assay [4] it was 0.288; in [5], -1.17; in assay [6] it was 0.921. The z-score was 2.42 (inactive) in assay [7]; -0.438 in assay [8]; 1.65 in [9]; -0.1 (inactive) in assay [10]; -0.7 in assay [11]; -1.05 (inactive) in assay [12]. For the same compound, the z-score in [13] is 0.295 (inactive); in assay [15], 0.377 (inactive); in [16], -2.9 (inactive); in assay [17] it was -0.579 (inactive); in assay [18], -0.954 (inactive); in assay [19] it was -0.62. In addition, the composite z-score is -1.59 (inactive) in [14] and -0.163 in assay [20].

Take `C=CCN(C(=O)C1N(c2c(Cl)cccc2CO)C(=O)C2C(C(=O)O)C3C=CC21O3)C(C)(C)C` (stereo not given): the z-score in assay [1] was -0.875 and 0.96; in [2], 0.766 and -0.202; in [3], 0.613 and 1.78; in assay [4], 0.64 and 1.54; in [5] it was -0.224 and -0.394; in assay [6], -0.536 and 0.627. For the same compound, the z-score is -1.27 (inactive) and 1.46 (inactive) in assay [7]; -0.153 and 0.828 in assay [8]; 0.0478 and 1.11 in [9]; -0.289 (inactive) and 0.361 (inactive) in assay [10]; 0.0972 and 0.393 in assay [11]; 0.134 (inactive) and -0.493 (inactive) in assay [12]. Also, the z-score is -0.0453 (inactive) and 1.02 (inactive) in assay [13]; -0.497 (inactive) and 0.053 (inactive) in [15]; 0.42 (inactive) and -1.92 (inactive) in assay [16]; 0.0114 (inactive) and 1.34 (inactive) in assay [17]; -0.228 (inactive) and 1.65 (inactive) in assay [18]; -0.338 and 0.957 in [19]. In addition, the composite z-score in [14] is -0.395 (inactive) and -0.725 (inactive); in assay [20], -0.217 and -0.113.
